Reference: the supplement of paper PMC11001985

Compound: C#CCNC(=O)CCSSCCC(=O)NCCc1ccc(C=O)c(C=O)c1
Test: lysine labeling ratio R10:1 (500 µM / 50 µM probe), SILAC-ABPP in living cells; higher = lower intrinsic lysine reactivity toward the probe, active = 2 or less
Details: HeLa; probe concentrations 500 vs 50 µM
Summary of the method: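 Measurements came from LC-MS/MS on a TIMS-TOF Pro of mixed SILAC light and heavy HeLa lysates after click to biotin-azide, trypsin digestion, neutravidin capture, DTT release and alkylation. Before lysis, the living cells sat in PBS at room temperature with 50 µM or 500 µM of an alkyne-tagged, disulfide-linked lysine probe, and labels were swapped forward and reverse. R per lysine is the median across both swap directions of the filtered median high-probe/low-probe MS1 peptide ratio. The cap is 20.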

UniProt Q9P0L0, sequence (Q9P0L0 whole entry): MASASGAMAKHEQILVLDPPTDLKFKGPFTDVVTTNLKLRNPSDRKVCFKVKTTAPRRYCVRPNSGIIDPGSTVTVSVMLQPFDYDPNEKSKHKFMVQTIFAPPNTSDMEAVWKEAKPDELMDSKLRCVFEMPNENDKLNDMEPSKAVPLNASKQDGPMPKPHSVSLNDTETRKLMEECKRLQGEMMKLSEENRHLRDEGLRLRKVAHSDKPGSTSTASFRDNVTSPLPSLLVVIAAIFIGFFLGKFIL
UniProt Q14118, sequence (Q14118 whole entry): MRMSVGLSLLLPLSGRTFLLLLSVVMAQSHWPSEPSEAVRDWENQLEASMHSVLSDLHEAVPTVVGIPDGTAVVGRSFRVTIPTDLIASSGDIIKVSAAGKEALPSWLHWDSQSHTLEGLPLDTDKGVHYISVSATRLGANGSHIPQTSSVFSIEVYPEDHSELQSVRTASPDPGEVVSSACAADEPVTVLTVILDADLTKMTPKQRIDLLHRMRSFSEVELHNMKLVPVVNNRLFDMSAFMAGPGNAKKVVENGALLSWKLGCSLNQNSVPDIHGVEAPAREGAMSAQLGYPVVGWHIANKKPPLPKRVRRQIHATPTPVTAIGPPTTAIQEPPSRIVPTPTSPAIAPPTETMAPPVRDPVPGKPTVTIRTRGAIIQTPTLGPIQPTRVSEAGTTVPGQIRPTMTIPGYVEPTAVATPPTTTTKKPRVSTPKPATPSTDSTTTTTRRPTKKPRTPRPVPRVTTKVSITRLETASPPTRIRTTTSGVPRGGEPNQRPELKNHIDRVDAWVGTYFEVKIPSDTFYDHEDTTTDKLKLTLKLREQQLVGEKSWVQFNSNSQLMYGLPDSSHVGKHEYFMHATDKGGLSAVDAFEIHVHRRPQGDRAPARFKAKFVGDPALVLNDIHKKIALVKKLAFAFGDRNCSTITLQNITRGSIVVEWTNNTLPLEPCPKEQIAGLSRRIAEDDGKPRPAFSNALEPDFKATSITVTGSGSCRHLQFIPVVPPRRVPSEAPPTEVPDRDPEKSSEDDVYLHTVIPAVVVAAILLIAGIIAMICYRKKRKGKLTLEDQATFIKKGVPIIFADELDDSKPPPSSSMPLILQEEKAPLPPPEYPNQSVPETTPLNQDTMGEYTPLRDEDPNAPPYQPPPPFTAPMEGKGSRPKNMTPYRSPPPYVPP
UniProt O43707, sequence (O43707 whole entry): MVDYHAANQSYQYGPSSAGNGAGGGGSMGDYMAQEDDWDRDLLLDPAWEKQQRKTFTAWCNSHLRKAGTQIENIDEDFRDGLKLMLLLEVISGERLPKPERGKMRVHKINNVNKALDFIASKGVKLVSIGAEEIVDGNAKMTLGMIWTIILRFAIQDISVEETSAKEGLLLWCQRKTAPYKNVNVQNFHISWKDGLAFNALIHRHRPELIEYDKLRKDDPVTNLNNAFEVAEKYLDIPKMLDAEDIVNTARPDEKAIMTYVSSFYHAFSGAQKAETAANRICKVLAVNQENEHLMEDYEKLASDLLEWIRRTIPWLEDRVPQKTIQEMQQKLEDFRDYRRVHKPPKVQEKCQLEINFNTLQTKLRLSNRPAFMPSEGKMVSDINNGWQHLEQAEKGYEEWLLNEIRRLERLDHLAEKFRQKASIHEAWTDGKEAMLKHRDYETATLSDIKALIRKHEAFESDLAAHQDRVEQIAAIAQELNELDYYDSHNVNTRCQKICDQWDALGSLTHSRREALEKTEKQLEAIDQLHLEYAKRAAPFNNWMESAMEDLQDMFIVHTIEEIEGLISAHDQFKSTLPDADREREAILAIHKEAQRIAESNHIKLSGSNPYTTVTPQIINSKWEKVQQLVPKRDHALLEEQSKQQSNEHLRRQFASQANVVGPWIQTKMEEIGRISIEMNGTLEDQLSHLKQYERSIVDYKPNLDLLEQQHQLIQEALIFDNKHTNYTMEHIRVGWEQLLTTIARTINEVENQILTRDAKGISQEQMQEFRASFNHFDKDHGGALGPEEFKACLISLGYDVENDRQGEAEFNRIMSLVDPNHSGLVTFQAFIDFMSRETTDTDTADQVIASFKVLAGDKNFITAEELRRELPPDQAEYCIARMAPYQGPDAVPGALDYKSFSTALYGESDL
UniProt P20908, sequence (P20908 whole entry): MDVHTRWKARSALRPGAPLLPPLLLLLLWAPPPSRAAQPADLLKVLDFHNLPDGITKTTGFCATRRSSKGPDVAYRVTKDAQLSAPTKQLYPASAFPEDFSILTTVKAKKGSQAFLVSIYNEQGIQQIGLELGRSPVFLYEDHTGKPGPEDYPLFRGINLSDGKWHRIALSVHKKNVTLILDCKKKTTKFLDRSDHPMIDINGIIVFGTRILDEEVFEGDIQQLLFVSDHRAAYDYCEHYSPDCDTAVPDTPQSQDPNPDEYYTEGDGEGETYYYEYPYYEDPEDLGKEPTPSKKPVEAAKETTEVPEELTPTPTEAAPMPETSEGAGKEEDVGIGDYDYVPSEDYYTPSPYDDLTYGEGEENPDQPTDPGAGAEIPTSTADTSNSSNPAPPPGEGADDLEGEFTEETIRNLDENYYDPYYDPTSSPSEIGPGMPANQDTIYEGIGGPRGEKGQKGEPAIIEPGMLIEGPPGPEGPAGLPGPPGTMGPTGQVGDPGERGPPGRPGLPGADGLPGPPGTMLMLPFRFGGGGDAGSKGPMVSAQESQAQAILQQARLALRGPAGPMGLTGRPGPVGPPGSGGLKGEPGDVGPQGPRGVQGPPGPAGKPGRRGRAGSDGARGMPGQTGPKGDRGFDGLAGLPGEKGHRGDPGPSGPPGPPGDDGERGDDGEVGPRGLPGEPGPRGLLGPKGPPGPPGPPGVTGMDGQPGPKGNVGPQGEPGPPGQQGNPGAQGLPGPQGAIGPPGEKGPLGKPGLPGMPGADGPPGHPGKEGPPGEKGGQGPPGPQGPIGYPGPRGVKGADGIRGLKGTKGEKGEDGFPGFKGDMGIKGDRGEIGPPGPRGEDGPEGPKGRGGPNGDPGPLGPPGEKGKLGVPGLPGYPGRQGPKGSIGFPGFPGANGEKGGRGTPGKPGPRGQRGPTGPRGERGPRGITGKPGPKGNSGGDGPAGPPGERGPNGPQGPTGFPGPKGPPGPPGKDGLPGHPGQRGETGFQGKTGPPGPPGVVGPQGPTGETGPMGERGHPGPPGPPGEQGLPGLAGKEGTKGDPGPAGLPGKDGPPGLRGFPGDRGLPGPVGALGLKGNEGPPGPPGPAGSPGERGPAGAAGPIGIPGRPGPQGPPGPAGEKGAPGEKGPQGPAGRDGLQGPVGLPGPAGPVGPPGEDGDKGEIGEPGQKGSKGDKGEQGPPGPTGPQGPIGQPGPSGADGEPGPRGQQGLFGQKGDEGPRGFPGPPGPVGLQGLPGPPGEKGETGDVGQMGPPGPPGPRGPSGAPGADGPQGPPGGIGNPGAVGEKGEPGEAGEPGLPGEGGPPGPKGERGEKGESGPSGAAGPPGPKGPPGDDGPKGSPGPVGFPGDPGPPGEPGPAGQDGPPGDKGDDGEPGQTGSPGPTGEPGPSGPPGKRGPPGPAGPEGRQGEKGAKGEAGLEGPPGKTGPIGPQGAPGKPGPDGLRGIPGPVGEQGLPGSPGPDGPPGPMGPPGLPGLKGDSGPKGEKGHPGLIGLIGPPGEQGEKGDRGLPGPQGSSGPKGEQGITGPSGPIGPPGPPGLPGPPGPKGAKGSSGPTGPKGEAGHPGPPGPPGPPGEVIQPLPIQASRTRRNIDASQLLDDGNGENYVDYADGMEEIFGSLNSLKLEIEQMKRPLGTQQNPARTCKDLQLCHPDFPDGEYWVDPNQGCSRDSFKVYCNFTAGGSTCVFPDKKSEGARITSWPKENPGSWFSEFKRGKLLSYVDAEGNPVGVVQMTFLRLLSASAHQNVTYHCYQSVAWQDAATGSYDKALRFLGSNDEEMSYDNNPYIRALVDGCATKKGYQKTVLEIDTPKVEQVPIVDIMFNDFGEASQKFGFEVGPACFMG
UniProt Q02818, sequence (Q02818 whole entry): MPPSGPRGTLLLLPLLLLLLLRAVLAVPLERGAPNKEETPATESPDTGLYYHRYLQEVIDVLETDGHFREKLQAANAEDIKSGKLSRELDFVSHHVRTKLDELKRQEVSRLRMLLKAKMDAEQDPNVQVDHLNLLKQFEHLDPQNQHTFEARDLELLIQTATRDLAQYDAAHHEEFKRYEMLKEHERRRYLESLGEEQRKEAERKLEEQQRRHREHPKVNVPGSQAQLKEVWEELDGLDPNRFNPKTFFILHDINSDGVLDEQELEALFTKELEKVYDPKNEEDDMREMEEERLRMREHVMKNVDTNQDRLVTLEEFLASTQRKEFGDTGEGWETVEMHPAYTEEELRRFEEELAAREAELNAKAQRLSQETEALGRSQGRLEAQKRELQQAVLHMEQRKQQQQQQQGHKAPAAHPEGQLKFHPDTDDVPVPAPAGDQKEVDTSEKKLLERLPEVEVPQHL
UniProt P23142, sequence (P23142 whole entry): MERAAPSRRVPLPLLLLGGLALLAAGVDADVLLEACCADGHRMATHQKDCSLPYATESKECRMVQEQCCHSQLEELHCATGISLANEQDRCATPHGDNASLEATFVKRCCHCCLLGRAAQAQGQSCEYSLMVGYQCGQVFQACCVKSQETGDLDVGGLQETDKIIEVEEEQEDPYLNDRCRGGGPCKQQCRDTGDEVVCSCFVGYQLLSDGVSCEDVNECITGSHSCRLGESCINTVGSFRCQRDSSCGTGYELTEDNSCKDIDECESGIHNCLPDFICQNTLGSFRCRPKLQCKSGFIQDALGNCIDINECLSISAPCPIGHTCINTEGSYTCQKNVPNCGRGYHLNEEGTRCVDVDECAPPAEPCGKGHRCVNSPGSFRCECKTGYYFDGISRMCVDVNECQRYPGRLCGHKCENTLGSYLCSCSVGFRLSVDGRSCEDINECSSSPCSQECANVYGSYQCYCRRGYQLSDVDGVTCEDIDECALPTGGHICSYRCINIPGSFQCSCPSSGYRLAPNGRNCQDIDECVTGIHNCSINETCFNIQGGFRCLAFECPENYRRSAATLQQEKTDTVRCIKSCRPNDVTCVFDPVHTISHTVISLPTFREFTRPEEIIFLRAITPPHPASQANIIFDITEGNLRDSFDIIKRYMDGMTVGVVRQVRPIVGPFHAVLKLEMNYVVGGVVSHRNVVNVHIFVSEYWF

Row | Target | lysine labeling ratio R10:1
1 | ITGAV (lysine site: K499) (UniProt P06756) | 3.64 (inactive)
2 | PPP2CA (lysine site: K41) (UniProt P67775) | 1.68 (active)
3 | IGSF3 (lysine site: K92) (UniProt O75054) | 2.4 (inactive)
4 | VAPA (lysine site: K180) (UniProt Q9P0L0) | 1.96 (active)
5 | UniProt P60660 (lysine site: K98) | 3.79 (inactive)
6 | NUCB1 (lysine site: K183) (UniProt Q02818) | 3.16 (inactive)
7 | UniProt P62899 (lysine site: K75) | 2.92 (inactive)
8 | FRAS1 (lysine site: K263) (UniProt Q86XX4) | 1.46 (active)
9 | FBLN1 (lysine site: K187) (UniProt P23142) | 2.05 (inactive)
10 | LRP1 (lysine site: K2009) (UniProt Q07954) | 3.1 (inactive)
11 | COL5A1 (lysine site: K57) (UniProt P20908) | 1.11 (active)
12 | DAG1 (lysine site: K500) (UniProt Q14118) | 4.65 (inactive)
13 | ACTN4 (lysine site: K66) (UniProt O43707) | 4.43 (inactive)
14 | TLN1 (lysine site: K428) (UniProt Q9Y490) | 2.34 (inactive)
15 | ITGA6 (lysine site: K144) (UniProt P23229) | 4.01 (inactive)
16 | G6PD (lysine site: K497) (UniProt P11413) | 3.47 (inactive)
17 | PDCD5 (lysine site: K33) (UniProt O14737) | 4.82 (inactive)
